Screening results: PubChem BioAssay, Center for Chemical Genomics, University of Michigan
Dicer processing = human Dicer pre-microRNA cleavage inhibition | Q9UPY3 | cat-ELCCA pre-miR-21 Dicer processing, chemiluminescence; hits give high values | z-score at 25 µM | 6% of 47,000 active | AID 1347074; in the data active = z-score above about 3, passing the limit was not always enough;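 also: plate controls were vehicle for no effect and no enzyme for full effect; higher signal means more uncleaved substrate so more Dicer inhibition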
Target sequence (Q9UPY3 whole entry, looked up): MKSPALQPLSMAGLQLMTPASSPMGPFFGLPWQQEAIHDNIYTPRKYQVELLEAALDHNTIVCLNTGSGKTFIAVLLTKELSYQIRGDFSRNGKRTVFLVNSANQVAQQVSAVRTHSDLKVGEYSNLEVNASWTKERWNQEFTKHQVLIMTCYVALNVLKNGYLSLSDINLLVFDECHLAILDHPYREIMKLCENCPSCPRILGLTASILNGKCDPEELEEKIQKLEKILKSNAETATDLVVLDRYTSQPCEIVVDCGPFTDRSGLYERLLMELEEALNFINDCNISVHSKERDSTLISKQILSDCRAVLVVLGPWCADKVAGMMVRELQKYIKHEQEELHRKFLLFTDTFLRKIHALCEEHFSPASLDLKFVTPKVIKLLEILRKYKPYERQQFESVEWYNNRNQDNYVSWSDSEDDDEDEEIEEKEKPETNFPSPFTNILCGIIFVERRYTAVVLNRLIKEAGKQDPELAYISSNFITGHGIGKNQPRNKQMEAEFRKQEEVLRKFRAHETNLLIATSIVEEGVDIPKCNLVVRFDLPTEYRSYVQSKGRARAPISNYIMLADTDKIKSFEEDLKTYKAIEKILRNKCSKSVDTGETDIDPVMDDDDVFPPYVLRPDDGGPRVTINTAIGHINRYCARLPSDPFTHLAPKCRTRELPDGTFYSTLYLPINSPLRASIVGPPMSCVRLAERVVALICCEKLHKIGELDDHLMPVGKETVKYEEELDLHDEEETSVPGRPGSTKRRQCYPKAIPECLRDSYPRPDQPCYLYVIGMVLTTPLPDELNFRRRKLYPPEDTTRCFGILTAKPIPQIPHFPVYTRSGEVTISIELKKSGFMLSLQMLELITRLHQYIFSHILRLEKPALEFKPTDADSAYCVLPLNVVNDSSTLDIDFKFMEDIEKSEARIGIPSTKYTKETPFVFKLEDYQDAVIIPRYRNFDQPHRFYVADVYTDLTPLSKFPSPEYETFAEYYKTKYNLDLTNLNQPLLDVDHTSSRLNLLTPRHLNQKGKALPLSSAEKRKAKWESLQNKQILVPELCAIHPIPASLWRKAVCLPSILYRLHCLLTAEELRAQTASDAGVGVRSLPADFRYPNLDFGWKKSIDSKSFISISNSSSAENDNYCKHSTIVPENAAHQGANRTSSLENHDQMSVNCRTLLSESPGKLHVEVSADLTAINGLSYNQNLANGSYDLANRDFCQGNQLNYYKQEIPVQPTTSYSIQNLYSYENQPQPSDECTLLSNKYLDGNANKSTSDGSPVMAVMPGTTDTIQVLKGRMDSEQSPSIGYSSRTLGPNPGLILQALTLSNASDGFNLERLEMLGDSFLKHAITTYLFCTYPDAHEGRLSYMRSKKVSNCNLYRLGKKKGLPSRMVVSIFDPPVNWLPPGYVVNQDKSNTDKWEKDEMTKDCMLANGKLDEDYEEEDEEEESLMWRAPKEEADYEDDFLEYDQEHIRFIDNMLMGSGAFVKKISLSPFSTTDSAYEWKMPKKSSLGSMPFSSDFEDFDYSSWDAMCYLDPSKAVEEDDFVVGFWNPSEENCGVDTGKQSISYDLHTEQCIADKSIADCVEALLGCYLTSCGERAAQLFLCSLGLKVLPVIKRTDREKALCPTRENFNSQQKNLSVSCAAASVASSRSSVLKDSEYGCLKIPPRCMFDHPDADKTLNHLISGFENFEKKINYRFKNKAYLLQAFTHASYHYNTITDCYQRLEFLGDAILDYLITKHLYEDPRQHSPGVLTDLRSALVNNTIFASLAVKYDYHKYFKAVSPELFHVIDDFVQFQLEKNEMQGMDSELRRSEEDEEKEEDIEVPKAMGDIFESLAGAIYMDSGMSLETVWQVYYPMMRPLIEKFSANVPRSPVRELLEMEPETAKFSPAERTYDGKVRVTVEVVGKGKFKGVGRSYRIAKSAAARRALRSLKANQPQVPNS
The depositor's hits bear a star. This excerpt belongs to a sample that is enriched for hits.

SMILES	Dicer processing
CCOC(=O)c1sc(SCc2ccccc2)c2c1CC(c1ccccc1)CC2=O (stereo unspecified)	-0.11
Cc1ccc(C(C2=C(O)CC(C)(C)CC2=O)C2C(=O)CC(C)(C)CC2=O)o1 (stereo unspecified)	-0.3
O=C(CS(=O)(=O)c1ccc(C(F)(F)F)cn1)N/N=C\c1ccc(Cl)cc1	-0.36
Cc1ccc2ccc(C(Nc3cccc(Cl)c3)c3ccccn3)c(O)c2n1 (stereo unspecified)	-2.1
CC(=O)c1ccc(OCc2ccccc2)c(C)c1OC(=O)c1ccc(Cl)c(Cl)c1	-2.2
O=c1c(Cc2ccccc2)c(O)c2cccc3c2n1CCC3	-1
O=C(Nc1ccc(Cl)cc1)Nc1cc(Cl)sc1Cl	4.7*
CC(C)(C)N1C(=O)C(c2ccccc2)S/C1=N\N=C\c1cccc([N+](=O)[O-])c1 (stereo unspecified)	0.75
Cn1nc(C(C)(C)C)c([N+](=O)[O-])c1C(C)(C)C	-0.78
O=C(NC(=O)C1CCCCC1)c1ccccc1O	-1.8
Cc1nn(-c2ccccc2)c(C)c1C(=O)Oc1ccc(Cl)cc1Cl	0.09
COc1ccc(-n2c(/C=C/N(C)C)c([N+](=O)[O-])c3ccc(O)c(CN(C)C)c32)cc1	3.5*
Cc1cc(NCc2ccc3c(c2)OCO3)ccc1Br	3.8*
CSC(=Nc1ccccc1F)N1CCCCC1	4.8*
CCOc1ccc(N2CCn3c2nc2c3c(=O)n(CC(=O)O)c(=O)n2C)cc1	1.7
Oc1ccccc1-c1ccnc2cc(-c3ccc(Cl)cc3)nn12	3.3*
CC1=C(C(=O)OCc2ccccc2)C(c2cccc(O)c2)C2=C(CC(C)(C)CC2=O)N1 (stereo unspecified)	-0.45
COc1ccccc1-c1nc(-c2ccc(-c3ccc(C)cc3)nc2OC)no1	-0.1
Nc1nc(Cc2cc3ccccc3[nH]2)nc(NC2CCCCC2)n1	4*
Cc1cc(Br)ccc1NC(=O)C1Sc2nnc(C)n2NC1c1ccc(Cl)cc1 (stereo unspecified)	2.5
COc1ccc(Cl)cc1N1C(=O)c2ccncc2C1=O	2.9
O=S(=O)(c1ccc(NC(=S)N/N=C/c2ccccn2)cc1)N1CCCCC1	4.2*
COC(=O)C/C(=N/Nc1c(Cl)cc(C(F)(F)F)cc1Cl)C(=O)OC	-0.62
Cc1ccc(S(=O)(=O)N(C(=O)c2cccnc2)c2ccc3oc(=O)sc3c2)c(C)c1	8.4*
CCOC(=O)c1nnn(-c2nonc2N)c1-c1cccs1	-0.05
SMILES	Dicer processing
Cc1ccc(O)c(C2=NN3C(C2)c2cc(Br)ccc2OC3c2ccncc2)c1 (stereo unspecified)	0.98
Cn1cc(Cl)c(C(=O)NC2CCCCC2)n1	2.4
O=C(OCc1ccccc1)c1cnc(Sc2ccccn2)nc1C(F)(F)F	-0.3
O=S(=O)(c1ccc(-c2ccno2)s1)N1CCN(CCN2CCOCC2)CC1	1.3
Nc1cccc(-c2nc3ccc(N)cc3s2)c1	1.7
CCSC1=N/C(=C\c2ccc(OC(C)=O)c(OC(C)=O)c2)C(=O)S1	2.9
COc1ccc(-c2nc(-c3cc4cc(OC)ccc4[nH]c3=O)no2)cc1	0.8
Cc1ccccc1-c1nc2sc3c(c2c(=O)o1)CCC3	0.99
CC1(C(=O)c2ccccc2)C2c3cc(Br)ccc3OC(=O)C21C(=O)NCc1ccccc1 (stereo unspecified)	3.4*
O=C(NCc1cccs1)c1cc2n(n1)C(C(F)(F)F)CC(c1ccco1)N2 (stereo unspecified)	-0.87
Cc1cccc(C)c1NC(=O)N(Cc1ccccc1)C(=O)CC#N	0.25
CCCCCn1c(Sc2nc3ccccc3c(C)c2C#N)n[nH]c1=O	2
COc1ccccc1OCc1nc2c3c4c(sc3ncn2n1)CCCCC4	-0.5
COc1ccc(Nc2nc(-c3cccnc3)cs2)cc1	1.6
Cc1ccc(NCN2C(=O)c3ccccc3C2=O)c(C)c1	0.9
Cc1[nH]nc2c1C(c1ccccc1)C(C#N)=C(N)O2 (stereo unspecified)	-1.2
O=C(NNS(=O)(=O)c1ccc(-c2ccccn2)s1)Nc1cccc(Cl)c1	4*
CCC(C)OC(=O)C1=C(C)NC(=O)CC1c1ccccc1Br (stereo unspecified)	-0.12
CCOC(=O)c1c(C)n(-c2ccc(N(C)C)cc2)c2ccc(OCC(N)=O)cc12	4.6*
O=[N+]([O-])c1ccc2c(c1)S(=O)(=O)CC2SCc1ccccc1 (stereo unspecified)	0.53
CCOC(=O)N/N=C(\Cc1ccccc1)c1ccccc1	0.39
CN(C)c1ccc(O)c2c1CC1CC3[C@@H](N(C)C)C(=O)C(C(N)=O)=C(O)[C@]3(O)C(=O)C1=C2O (stereo partly specified)	6.1*
O=c1c2[nH]cnc2n(-c2ccccc2F)c(=O)n1Cc1ccccc1F	0.16
CSc1cccc(-n2c(CCc3ccc(O)cc3)n[nH]c2=S)c1	-0.47
Cc1cc(C)c(S(=O)(=O)Nc2cccc(-c3cn4ccccc4n3)c2)c(C)c1	3.7*
SMILES	Dicer processing
CCOC(=O)CSc1nnnn1-c1ccccc1	3.7*
O=S(=O)(Cc1nc(CSc2nnc(SCC3CC3)s2)cs1)c1ccc(Cl)cc1	1.3
Cc1cc(NC(=O)Nc2cccc(C(F)(F)F)c2)n(-c2ccccc2)n1	1.1
NNC(=O)Cn1nnc(-c2ccccc2C(F)(F)F)n1	0.88
COC(=O)c1sc(N2CCOCC2)c(C#N)c1-c1ccc(Cl)cc1	1.3
C=CCSc1nc(N2CCOCC2)c2c(c1C#N)CC(C)(C)SC2	-0.83
CCOc1ccc(C2CC(=O)C3=C(C2)NC(C)=C(C(=O)OCCOC)C3c2cccs2)cc1OC (stereo unspecified)	-1.4
CSc1nc2c(c(=O)n1C)C1(CCCCC1)Cc1ccccc1-2	-0.36
CCOC(=O)C1=C(C)NC2=C(C(=O)CC(c3cccs3)C2)C1c1ccsc1 (stereo unspecified)	1.1
O=c1cc(-c2ccccc2)[nH]c2ccccc12	4*
CC(C)(C)c1ccc2c(c1)CN(c1ccc(F)cc1)CO2	6.3*
CC(=O)N/C(=C\C=C\c1ccccc1)C(=O)O	-0.25
COc1cc(OC)c(C(F)(F)F)cc1NCN1C(=O)CCC1=O	0.78
CCOc1cc(C2C(C#N)=C(N)Oc3c2c(C)nn3-c2ccccc2)ccc1O (stereo unspecified)	-7.3
CCc1ccc2nc(NC3=NCN(Cc4ccccc4)CN3)nc(C)c2c1	2.4
Cc1ccc(OCc2nc3ccc(N)cc3[nH]2)cc1	2.1
COc1ccccc1NC(=O)c1c(NC(=O)c2ccco2)sc2c1CCC2	0.05
Oc1ccccc1C1=NN2C(C1)c1ccccc1OC2c1ccsc1 (stereo unspecified)	4.5
CCSc1nnc2c(n1)OC(c1ccc(O)c(O)c1)Nc1ccccc1-2 (stereo unspecified)	2.3
O=C(Cn1nnc2sc3c(c2c1=O)CCCC3)Nc1ccc(Cl)cc1	-0.06
O=C(c1ccco1)N1CCN(C2CC(=O)N(c3cccc(Cl)c3)C2=O)CC1 (stereo unspecified)	-2.2
CCCn1c(=O)c(C#N)nn(-c2ccccc2)c1=O	-0.03
Cc1cc(C)c2c(C)nn(-c3ccc(C)c(C)c3)c2n1	-3.5
Cc1csc2sc(-c3ccn[nH]3)c(C)c12	3.5*
Cc1ccc(-c2noc(CSc3nnc(C)n3-c3ccccc3)n2)cc1	1.1
SMILES	Dicer processing
CCOC(=O)c1oc2nc(-c3ccc(Cl)cc3)cc(-c3ccccc3)c2c1N	-3.5
Cc1onc(-c2c(Cl)cccc2Cl)c1N	-1
NC(=S)c1ccc(C(F)(F)F)cc1Cl	-0.1
COc1cccc(CN(C)C)c1O	-1.3
CC(C)(C)OCC(CO)NC(=O)OCC1c2ccccc2-c2ccccc21 (stereo unspecified)	-0.86
O=C(NC1CC1)c1cc(F)cc2c1OCOC2	0.54
CCOc1cc(S(=O)(=O)n2cc(C)nc2CC)ccc1Cl	0.51
COc1ccc(C2=NN3C(C2)c2ccccc2OC3c2ccncc2)cc1 (stereo unspecified)	2.1
CCOc1cc(C2Nc3cccc4cccc(c34)N2)ccc1O	2.9
O=C(O)c1nccnc1C(=O)Nc1ccc(Oc2cccc(C(F)(F)F)c2)nc1	1.5
